The record followed here is the supplement of paper PMC12494721.

Where a name gives a salt, the structure may show the parent alone.

Holding throughout (settings): incubation time: 27 h, anaerobic, 37 °C
The test system of experiment [1] is Clostridium sporogenes DSM 1664. Briefly: growth (OD595) fold change vs plate DMSO controls (fold change (ratio)); higher = more growth. The essentials:
(§1)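 Anaerobic 27 h, 37 °C mGAM 96-well cultures were shaken, then read for absorbance at 595 nm. Values were blank-subtracted and corrected for compound background using 20 µM compound solutions in water. A calibration factor of 5 converted them to OD. Growth is the fold change versus the median of plate DMSO controls. Fold changes above 1.5 were set to NA, and values are the mean of 2 biological replicates.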

Experiment [2] deals with Escherichia coli IAI1. The description is as above. The essentials:
as §1

Experiment [3] has as its system Klebsiella aerogenes DSM 30053. The experiment is described as above. The essentials:
as §1

Experiment [4] concerns Ruminococcus gnavus DSM 108212. Described as above. The essentials:
as §1

The subject of experiment [5] is Klebsiella aerogenes DSM 30053. Briefly: fold change of Histamine concentration vs plate DMSO controls (fold change (ratio)); higher = more amine produced, active = hit call of the paper (significant change in both replicates, either direction). An outline of the steps: (§2)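 Each value is the fold change relative to DMSO-only wells on the same plate. Four gut bacterial strains were grown anaerobically in mGAM at 37 °C for 27 h in 80 µL wells, starting at OD 0.1 before a 1:1 dilution, with compounds at 20 µM final (sweeteners 50 µM). Whole cultures were extracted with cold acetonitrile/methanol containing 0.1% formic acid, centrifuged, and amines were quantified by LC–triple-quadrupole MS (dynamic MRM) against external calibration curves with within-batch drift correction. Values are means of 2 biological replicates.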

In experiment [6] the test system is Clostridium sporogenes DSM 1664. As to the kind of experiment: fold change of Tryptamine concentration vs plate DMSO controls (fold change (ratio)); higher = more amine produced, active = hit call of the paper (significant change in both replicates, either direction). The essentials:
as §2

In experiment [7] the test system is Ruminococcus gnavus DSM 108212. Described as above. The essentials: as §2
In experiment [8] the test system is Escherichia coli IAI1. As to the kind of experiment: fold change of Putrescine concentration vs plate DMSO controls (fold change (ratio)); higher = more amine produced, active = hit call of the paper (significant change in both replicates, either direction). An outline of the steps:
as §2

Experiment [9] relates to Klebsiella aerogenes DSM 30053. Described as above. An outline of the steps: as §2
For experiment [10], the system named is Escherichia coli IAI1. As to the kind of experiment: fold change of Cadaverine concentration vs plate DMSO controls (fold change (ratio)); higher = more amine produced, active = hit call of the paper (significant change in both replicates, either direction). The essentials:
as §2

Experiment [11] relates to Klebsiella aerogenes DSM 30053. The experiment is described as above. The essentials: as §2
Experiment [12] has as its system Ruminococcus gnavus DSM 108212. Briefly: fold change of 2-Phenylethylamine concentration vs plate DMSO controls (fold change (ratio)); higher = more amine produced, active = hit call of the paper (significant change in both replicates, either direction). An outline of the steps: as §2

In the case of `CCCCCOC(=O)Nc1nc(=O)n([C@@H]2O[C@H](C)[C@@H](O)[C@H]2O)cc1F` [Capecitabine] (20 µM), the growth amounted to 1.12 in experiment [1], 0.991 in [2], 1.07 in experiment [3] and 0.98 in [4]. Besides, the “fold change of Histamine concentration” value in [5] was 0.921 (inactive). Also, the “fold change of Tryptamine concentration” value in experiment [6] was 0.982 (inactive); in [7] it was 1.03 (inactive). For the same molecule, the “fold change of Putrescine concentration” value in [8] is 0.993 (inactive); in experiment [9], 0.99 (inactive). Further, the “fold change of Cadaverine concentration” value in experiment [10] was 1.01 (inactive); in [11], 1 (inactive). Moreover, the “fold change of 2-Phenylethylamine concentration” value in experiment [12] was 1.06 (inactive).

`NS(=O)(=O)c1cc(C2(O)NC(=O)c3ccccc32)ccc1Cl` (centres undefined) [Chlorthalidone] (20 µM): the growth in [1] was determined as 0.955; in [2], 0.977; in experiment [3], 1; in experiment [4] it was 1.17. For the same molecule, in experiment [5], the “fold change of Histamine concentration” value is 1.09 (inactive). Also, the “fold change of Tryptamine concentration” value in experiment [6] was 1 (inactive); in experiment [7], 1.03 (inactive). The “fold change of Putrescine concentration” value was 0.992 (inactive) in [8] and 1.03 (inactive) in experiment [9]. In addition, the “fold change of Cadaverine concentration” value in experiment [10] was 0.973 (inactive); in experiment [11] it was 0.983 (inactive). Further, the “fold change of 2-Phenylethylamine concentration” value in [12] is 1.04 (inactive).

On to `CCN1CCN(C(=O)N[C@@H](C(=O)N[C@@H]2C(=O)N3[C@@H]2SC(C)(C)[C@@H]3C(=O)O)c2ccccc2)C(=O)C1=O` [Piperacillin sodium salt] (20 µM), for which the growth in [1] was determined as 0; in experiment [2], 0.563; in experiment [3], 1.07; in experiment [4], 0. In addition, the “fold change of Histamine concentration” value in experiment [5] was 0.706 (inactive). Also, the “fold change of Tryptamine concentration” value is 0.0439 (active) in [6] and 0.0274 (active) in [7]. Also, the “fold change of Putrescine concentration” value in experiment [8] is 1.17 (inactive); in experiment [9], 1.06 (inactive). The “fold change of Cadaverine concentration” value in experiment [10] was 1.84 (active); in [11], 1.03 (inactive). For the same molecule, the “fold change of 2-Phenylethylamine concentration” value in [12] is 0.0313 (active).

Consider `C[C@@H]1CCO[C@H]2Cn3cc(C(=O)NCc4ccc(F)cc4F)c(=O)c(O)c3C(=O)N12` [Dolutegravir] (20 µM), for which the growth in experiment [1] was found to be 1.06; in experiment [2], 1.02; in experiment [3], 0.992; in experiment [4] it was 0.891. Moreover, the “fold change of Histamine concentration” value in experiment [5] is 1.08 (inactive). Also, the results for the “fold change of Tryptamine concentration” value in experiment [6] and in [7] were 1.02 (inactive) and 0.954 (inactive), respectively. The “fold change of Putrescine concentration” value is 1.07 (inactive) in experiment [8] and 0.999 (inactive) in experiment [9]. Besides, the entries for the “fold change of Cadaverine concentration” value in experiment [10] and in [11] were 0.984 (inactive) and 0.987 (inactive), respectively. Besides, the “fold change of 2-Phenylethylamine concentration” value in experiment [12] was 0.941 (inactive).

On to `CN(C)CCCC1(c2ccc(F)cc2)OCc2cc(C#N)ccc21` (centres undefined) [Citalopram hydrobromide] (20 µM), for which the growth came out at 0.923 in [1], 0.992 in [2], 0.994 in experiment [3] and 1.08 in experiment [4]. Also, the “fold change of Histamine concentration” value in experiment [5] was 0.919 (inactive). The “fold change of Tryptamine concentration” value in experiment [6] is 0.955 (inactive); in experiment [7], 0.845 (inactive). Further, the “fold change of Putrescine concentration” value in experiment [8] was 0.927 (inactive); in [9] it was 1 (inactive). For the same molecule, the “fold change of Cadaverine concentration” value was 0.991 (inactive) in experiment [10] and 1.01 (inactive) in [11]. The “fold change of 2-Phenylethylamine concentration” value in [12] was 0.788 (inactive).

For the molecule `O=C(O)CCC(=O)Nc1ccc(S(=O)(=O)Nc2nccs2)cc1` [Succinylsulfathiazole] (20 µM), the growth in [1] turned out to be 1.03; in experiment [2], 1.11; in experiment [3] it was 1.2; in [4] it was 1.13. In experiment [5], the “fold change of Histamine concentration” value is 0.965 (inactive). In addition, the “fold change of Tryptamine concentration” value in experiment [6] was 0.988 (inactive); in experiment [7], 1.02 (inactive). Also, the figures for the “fold change of Putrescine concentration” value in experiment [8] and in experiment [9] were 1.04 (inactive) and 0.997 (inactive), respectively. Moreover, the “fold change of Cadaverine concentration” value in [10] is 0.991 (inactive); in [11] it was 1.01 (inactive). In addition, in [12], the “fold change of 2-Phenylethylamine concentration” value is 1.02 (inactive).

With `C[C@@H]1O[C@@H](O[C@H]2[C@H](Oc3cc(O)c(C(=O)CCc4ccc(O)cc4)c(O)c3)O[C@H](CO)[C@@H](O)[C@@H]2O)[C@H](O)[C@H](O)[C@H]1O` [Naringin Dihydrochalcone] (50 µM), the growth is 1.1 in experiment [1], 0.965 in experiment [2], 1.05 in [3] and 1.2 in experiment [4]. Also, the “fold change of Histamine concentration” value in [5] was 0.958 (inactive). Further, the “fold change of Tryptamine concentration” value in [6] was 0.968 (inactive); in [7], 1 (inactive). Besides, the “fold change of Putrescine concentration” value is 0.983 (inactive) in [8] and 0.996 (inactive) in [9]. For the same molecule, the figures for the “fold change of Cadaverine concentration” value in [10] and in experiment [11] were 1.13 (inactive) and 1.01 (inactive), respectively. Moreover, the “fold change of 2-Phenylethylamine concentration” value in experiment [12] is 0.966 (inactive).

For `C[C@@H]1C[C@H]2[C@@H]3CCC4=CC(=O)C=C[C@]4(C)[C@@]3(Cl)[C@@H](O)C[C@]2(C)[C@@]1(OC(=O)c1ccco1)C(=O)CCl` [Mometasone furoate] (20 µM), the growth in experiment [1] worked out at 1.08; in experiment [2], 0.984; in [3], 1.14; in [4], 1.04. In addition, the “fold change of Histamine concentration” value in experiment [5] was 0.923 (inactive). Also, the “fold change of Tryptamine concentration” value in experiment [6] was 0.991 (inactive); in experiment [7] it was 0.889 (inactive). Also, the “fold change of Putrescine concentration” value in experiment [8] is 1.02 (inactive); in experiment [9], 1 (inactive). In addition, the “fold change of Cadaverine concentration” value in experiment [10] and in experiment [11] was 1.03 (inactive) each time. In addition, the “fold change of 2-Phenylethylamine concentration” value in [12] is 0.898 (inactive).

Take `CC(C)NC[C@H](O)COc1ccc(CC(N)=O)cc1` [(S,-) Atenolol] (20 µM): the growth is 0 in [1], 0.913 in [2], 1.01 in [3] and 0.825 in [4]. Besides, the “fold change of Histamine concentration” value in experiment [5] is 1.04 (inactive). Also, the “fold change of Tryptamine concentration” value in experiment [6] was 0.0316 (active); in experiment [7], 0.944 (inactive). Further, the “fold change of Putrescine concentration” value in experiment [8] was 0.847 (inactive); in experiment [9], 1.03 (inactive). In addition, the “fold change of Cadaverine concentration” value was 0.954 (inactive) in experiment [10] and 1.02 (inactive) in [11]. In [12], the “fold change of 2-Phenylethylamine concentration” value is 0.909 (inactive).

`CN1CCC(=C2c3ccccc3CCc3sccc32)CC1` [Pizotifen malate] (20 µM): the growth in experiment [1] was 1.3; in experiment [2], 1.03; in [3], 0.982; in experiment [4], 0.963. For the same molecule, the “fold change of Histamine concentration” value in experiment [5] is 1.06 (inactive). For the same molecule, the entries for the “fold change of Tryptamine concentration” value in experiment [6] and in experiment [7] were 1.01 (inactive) and 0.924 (inactive), respectively. Also, the “fold change of Putrescine concentration” value in experiment [8] was 1 (inactive); in experiment [9] it was 1.01 (inactive). Further, the “fold change of Cadaverine concentration” value in [10] is 1.04 (inactive); in experiment [11] it was 0.994 (inactive). In addition, the “fold change of 2-Phenylethylamine concentration” value in [12] was 0.987 (inactive).

With `Cc1ccc(/C(=C\CN2CCCC2)c2ccccn2)cc1` [Triprolidine hydrochloride] (20 µM), the growth was determined as 1.08 in experiment [1], 1.01 in experiment [2], 0.998 in experiment [3] and 1.1 in experiment [4]. Further, the “fold change of Histamine concentration” value in experiment [5] is 1.05 (inactive). The figures for the “fold change of Tryptamine concentration” value in experiment [6] and in experiment [7] were 1.02 (inactive) and 1.01 (inactive), respectively. In addition, the “fold change of Putrescine concentration” value was 1.09 (inactive) in [8] and 1.02 (inactive) in [9]. In addition, the “fold change of Cadaverine concentration” value was 0.797 (inactive) in experiment [10] and 0.987 (inactive) in experiment [11]. In addition, the “fold change of 2-Phenylethylamine concentration” value in experiment [12] was 0.986 (inactive).

Turning to `CCOCC(O)COc1ccc(NC(=O)CC[S+](C)C)cc1` (centres undefined) [Suplatast Tosylate] (20 µM), the growth in experiment [1] came out at 0.999; in [2], 1.04; in experiment [3] it was 0.988; in [4], 1. Also, the “fold change of Histamine concentration” value in [5] was 1.03 (inactive). For the same molecule, the “fold change of Tryptamine concentration” value in experiment [6] is 1.01 (inactive); in [7], 0.978 (inactive). For the same molecule, the “fold change of Putrescine concentration” value in [8] is 1.04 (inactive); in experiment [9] it was 1.02 (inactive). In addition, the figures for the “fold change of Cadaverine concentration” value in experiment [10] and in [11] were 0.989 (inactive) and 0.991 (inactive), respectively. In addition, in experiment [12], the “fold change of 2-Phenylethylamine concentration” value was 0.909 (inactive).
